Measurements reported in PubChem BioAssay AID1159580 (chemical genetic matrix, 2015).
Hit rate of the full screen: of about 5,500 compounds, about 2,000 (36%) were called active. Another 18% or so got no clear call; they are omitted. Some of the results follow. Unmarked numbers belong to inactive results. Rule as the data show it: active = normalized growth mostly below about 0.91 (no sharp cut-off); inconclusive = no clear call, values can overlap the other calls; inactive = mostly above about 0.92.

Experiment: chemical genetic growth profiling, strain panel (AID 1159580);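 also: tested at 20 µM; growth read once vehicle control cultures reached saturation at 30 °C; 1 = growth at the plate median or of vehicle wells; lower values mean less growth of the strain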
Settings: S. cerevisiae deletion strains, growth OD

CC(C)Oc1ccc2c(=O)cc(-c3ccccc3)oc2c1
normalized growth (locus YAL013W, strain DEP1, stronger effect = lower value): 0.892 (active)
normalized growth (locus YAL021C, strain ccr4, stronger effect = lower value): 0.956
normalized growth (locus YAL026C, strain drs2, stronger effect = lower value): 0.934
normalized growth (locus YAL030W, strain snc1, stronger effect = lower value): 0.955
normalized growth (locus YBL061C, strain skt5, stronger effect = lower value): 0.929
normalized growth (locus YBR009C, strain hhf1, stronger effect = lower value): 0.952
normalized growth (locus YBR021W, strain FUR4, stronger effect = lower value): 0.844 (active)
normalized growth (locus YBR023C, strain chs3, stronger effect = lower value): 0.944
normalized growth (locus YBR171W, strain sec66, stronger effect = lower value): 0.912
normalized growth (locus YBR229C, strain ROT2, stronger effect = lower value): 0.915
normalized growth (locus YBR231C, strain swc5, stronger effect = lower value): 0.937
normalized growth (locus YBR279W, strain paf1, stronger effect = lower value): 0.963
normalized growth (locus YCL011C, strain gbp2, stronger effect = lower value): 0.923
normalized growth (locus YCL016C, strain dcc1, stronger effect = lower value): 0.94
normalized growth (locus YCL029C, strain bik1, stronger effect = lower value): 0.88 (active)
normalized growth (locus YCL061C, strain MRC1, stronger effect = lower value): 0.918 (active)
normalized growth (locus YCL069W, strain vba3, stronger effect = lower value): 0.95
normalized growth (locus YCR088W, strain abp1, stronger effect = lower value): 0.933
normalized growth (locus YDL005C, strain med2, stronger effect = lower value): 0.96
normalized growth (locus YDL035C, strain GPR1, stronger effect = lower value): 0.984
normalized growth (locus YDL040C, strain nat1, stronger effect = lower value): 0.953
normalized growth (locus YDL074C, strain BRE1, stronger effect = lower value): 0.871
normalized growth (locus YDL101C, strain DUN1, stronger effect = lower value): 0.938
normalized growth (locus YDL185W, strain tfp1, stronger effect = lower value): 0.423 (active)
normalized growth (locus YDL192W, strain arf1, stronger effect = lower value): 0.884 (active)
normalized growth (locus YDR001C, strain nth1, stronger effect = lower value): 0.943
normalized growth (locus YDR069C, strain doa4, stronger effect = lower value): 0.972
normalized growth (locus YDR101C, strain arx1, stronger effect = lower value): 0.906 (active)
normalized growth (locus YDR137W, strain rgp1, stronger effect = lower value): 0.834 (active)
normalized growth (locus YDR150W, strain NUM1, stronger effect = lower value): 0.937
normalized growth (locus YDR159W, strain sac3, stronger effect = lower value): 0.919
normalized growth (locus YDR162C, strain NBP2, stronger effect = lower value): 0.953
normalized growth (locus YDR195W, strain ref2): 1.03
normalized growth (locus YDR297W, strain sur2, stronger effect = lower value): 0.95
normalized growth (locus YDR318W, strain mcm21, stronger effect = lower value): 0.885 (active)
normalized growth (locus YDR334W, strain swr1, stronger effect = lower value): 0.953
normalized growth (locus YDR335W, strain msn5, stronger effect = lower value): 0.962
normalized growth (locus YDR388W, stronger effect = lower value): 0.876 (active)
normalized growth (locus YDR392W, strain spt3, stronger effect = lower value): 0.358 (active)
normalized growth (locus YDR502C, strain sam2, stronger effect = lower value): 0.904 (active)
normalized growth (locus YEL003W, strain gim4, stronger effect = lower value): 0.887 (active)
normalized growth (locus YEL037C, strain rad23, stronger effect = lower value): 0.953
normalized growth (locus YEL061C, strain CIN8 (second series), stronger effect = lower value): 0.916
normalized growth (locus YEL061C, strain CIN8, stronger effect = lower value): 0.923 (active)
normalized growth (locus YER015W, strain faa2, stronger effect = lower value): 0.962
normalized growth (locus YER016W, strain bim1, stronger effect = lower value): 0.956
normalized growth (locus YER110C, stronger effect = lower value): 0.886 (active)
normalized growth (locus YER111C, strain swi4, stronger effect = lower value): 0.959
normalized growth (locus YER155C, strain BEM2 (second series), stronger effect = lower value): 0.679 (active)
normalized growth (locus YER155C, strain BEM2, stronger effect = lower value): 0.85 (active)
normalized growth (locus YER167W, strain BCK2, stronger effect = lower value): 0.925
normalized growth (locus YFR010W, strain ubp6, stronger effect = lower value): 0.936
normalized growth (locus YGL078C, strain dbp3, stronger effect = lower value): 0.815 (active)
normalized growth (locus YGL086W, strain mad1, stronger effect = lower value): 0.91 (active)
normalized growth (locus YGL167C, strain pmr1, stronger effect = lower value): 0.946
normalized growth (locus YGL173C, strain kem1, stronger effect = lower value): 0.943
normalized growth (locus YGL227W, strain vid30, stronger effect = lower value): 0.905 (active)
normalized growth (locus YGL240W, strain doc1, stronger effect = lower value): 0.901
normalized growth (locus YGL248W, strain PDE1, stronger effect = lower value): 0.912
normalized growth (locus YGL253W, strain hxk2, stronger effect = lower value): 0.926
normalized growth (locus YGR078C, strain PAC10, stronger effect = lower value): 0.903
normalized growth (locus YGR135W, strain pre9, stronger effect = lower value): 0.907
normalized growth (locus YGR252W, strain gcn5, stronger effect = lower value): 0.827
normalized growth (locus YHR013C, strain ard1, stronger effect = lower value): 0.859
normalized growth (locus YHR027C, strain rpn1, stronger effect = lower value): 0.947
normalized growth (locus YHR030C, strain SLT2, stronger effect = lower value): 0.92
normalized growth (locus YHR079C, strain IRE1 (second series), stronger effect = lower value): 0.888 (active)
normalized growth (locus YHR094C, strain hxt1, stronger effect = lower value): 0.879 (active)
normalized growth (locus YHR129C, strain ARP1, stronger effect = lower value): 0.916 (active)
normalized growth (locus YHR142W, strain chs7, stronger effect = lower value): 0.735 (active)
normalized growth (locus YHR200W, strain rpn10, stronger effect = lower value): 0.869 (active)
normalized growth (locus YIL066C, strain RNR3, stronger effect = lower value): 0.939
normalized growth (locus YIL073C, strain SPO22, stronger effect = lower value): 0.921
normalized growth (locus YIL125W, strain kgd1, stronger effect = lower value): 0.715 (active)
normalized growth (locus YIR030C, strain dcg1, stronger effect = lower value): 0.878 (active)
normalized growth (locus YJL092W, strain hpr5, stronger effect = lower value): 0.928
normalized growth (locus YJL095W, strain BCK1 (second series), stronger effect = lower value): 0.948
normalized growth (locus YJL095W, strain BCK1, stronger effect = lower value): 0.888
normalized growth (locus YJL115W, strain asf1, stronger effect = lower value): 0.958
normalized growth (locus YJL129C, strain trk1, stronger effect = lower value): 0.815 (active)
normalized growth (locus YJL134W, strain LCB3, stronger effect = lower value): 0.909 (active)
normalized growth (locus YJL154C, strain vps35, stronger effect = lower value): 0.952
normalized growth (locus YJL164C, strain tpk1, stronger effect = lower value): 0.923
normalized growth (locus YJL166W, strain qcr8, stronger effect = lower value): 0.893 (active)
normalized growth (locus YJL168C, strain set2, stronger effect = lower value): 0.872 (active)
normalized growth (locus YJL187C, strain SWE1 (second series), stronger effect = lower value): 0.906
normalized growth (locus YJL187C, strain SWE1, stronger effect = lower value): 0.951
normalized growth (locus YJR043C, strain POL32, stronger effect = lower value): 0.941
normalized growth (locus YJR075W, strain HOC1, stronger effect = lower value): 0.904
normalized growth (locus YKL009W, strain mrt4, stronger effect = lower value): 0.452 (active)
normalized growth (locus YKL068W, stronger effect = lower value): 0.797 (active)
normalized growth (locus YKL085W, strain MDH1 (second series), stronger effect = lower value): 0.667 (active)
normalized growth (locus YKL085W, strain MDH1, stronger effect = lower value): 0.667 (active)
normalized growth (locus YKL160W, strain elf1, stronger effect = lower value): 0.913
normalized growth (locus YKL190W, strain CNB1, stronger effect = lower value): 0.945
normalized growth (locus YKR001C, strain vps1, stronger effect = lower value): 0.83 (active)
normalized growth (locus YKR026C, strain gcn3, stronger effect = lower value): 0.934
normalized growth (locus YKR091W, strain srl3, stronger effect = lower value): 0.965
normalized growth (locus YLL001W, strain dnm1, stronger effect = lower value): 0.951
normalized growth (locus YLL026W, stronger effect = lower value): 0.955
normalized growth (locus YLL041C, strain sdh2, stronger effect = lower value): 0.957
normalized growth (locus YLR027C, strain aat2, stronger effect = lower value): 0.957
normalized growth (locus YLR039C, strain RIC1, stronger effect = lower value): 0.815
normalized growth (locus YLR058C, strain SHM2, stronger effect = lower value): 0.915
normalized growth (locus YLR102C, strain apc9, stronger effect = lower value): 0.881 (active)
normalized growth (locus YLR221C, strain rsa3, stronger effect = lower value): 0.895 (active)
normalized growth (locus YLR258W, strain gsy2, stronger effect = lower value): 0.948
normalized growth (locus YLR262C, strain YPT6 (second series), stronger effect = lower value): 0.821 (active)
normalized growth (locus YLR262C, strain YPT6, stronger effect = lower value): 0.861
normalized growth (locus YLR268W, strain sec22, stronger effect = lower value): 0.906
normalized growth (locus YLR320W, strain mms22, stronger effect = lower value): 0.785 (active)
normalized growth (locus YLR330W, strain CHS5, stronger effect = lower value): 0.896 (active)
normalized growth (locus YLR342W, strain FKS1 (second series), stronger effect = lower value): 0.911
normalized growth (locus YLR342W, strain FKS1, stronger effect = lower value): 0.916
normalized growth (locus YLR357W, strain rsc2, stronger effect = lower value): 0.869
normalized growth (locus YLR370C, strain arc18, stronger effect = lower value): 0.941
normalized growth (locus YLR371W, strain rom2, stronger effect = lower value): 0.898 (active)
normalized growth (locus YLR384C, strain iki3, stronger effect = lower value): 0.944
normalized growth (locus YLR418C, strain cdc73, stronger effect = lower value): 0.814 (active)
normalized growth (locus YML016C, strain PPZ1, stronger effect = lower value): 0.91 (active)
normalized growth (locus YML032C, strain rad52, stronger effect = lower value): 0.908
normalized growth (locus YML120C, strain ndi1, stronger effect = lower value): 0.963
normalized growth (locus YML124C, strain tub3, stronger effect = lower value): 0.867 (active)
normalized growth (locus YMR058W, strain fet3, stronger effect = lower value): 0.916
normalized growth (locus YMR078C, strain ctf18, stronger effect = lower value): 0.839 (active)
normalized growth (locus YMR125W, strain sto1, stronger effect = lower value): 0.953
normalized growth (locus YMR129W, stronger effect = lower value): 0.952
normalized growth (locus YMR205C, strain PFK2, stronger effect = lower value): 0.844 (active)
normalized growth (locus YMR223W, strain ubp8, stronger effect = lower value): 0.9 (active)
normalized growth (locus YMR231W, strain pep5, stronger effect = lower value): 0.969
normalized growth (locus YMR263W, strain SAP30, stronger effect = lower value): 0.893
normalized growth (locus YMR307W, strain GAS1, stronger effect = lower value): 0.791
normalized growth (locus YNL067W, strain RPL9B, stronger effect = lower value): 0.93
normalized growth (locus YNL071W, strain lat1, stronger effect = lower value): 0.734 (active)
normalized growth (locus YNL128W, strain TEP1, stronger effect = lower value): 0.941
normalized growth (locus YNL209W, strain ssb2, stronger effect = lower value): 0.971
normalized growth (locus YNL233W, strain BNI4, stronger effect = lower value): 0.901
normalized growth (locus YNL248C, strain rpa49, stronger effect = lower value): 0.919
normalized growth (locus YNL250W, strain rad50, stronger effect = lower value): 0.767 (active)
normalized growth (locus YNL271C, strain bni1, stronger effect = lower value): 0.794 (active)
normalized growth (locus YNL298W, strain CLA4, stronger effect = lower value): 0.538 (active)
normalized growth (locus YNL307C, strain MCK1, stronger effect = lower value): 0.848 (active)
normalized growth (locus YNL322C, strain KRE1 (second series), stronger effect = lower value): 0.946
normalized growth (locus YNR049C, strain mso1, stronger effect = lower value): 0.943
normalized growth (locus YNR052C, strain pop2, stronger effect = lower value): 0.908 (active)
normalized growth (locus YOL012C, strain htz1): 1.5
normalized growth (locus YOL147C, strain pex11, stronger effect = lower value): 0.872 (active)
normalized growth (locus YOR001W, strain rrp6, stronger effect = lower value): 0.896
normalized growth (locus YOR061W, strain CKA2, stronger effect = lower value): 0.912
normalized growth (locus YOR069W, strain VPS5, stronger effect = lower value): 0.925 (active)
normalized growth (locus YOR070C, strain gyp1, stronger effect = lower value): 0.961
normalized growth (locus YOR080W, strain dia2, stronger effect = lower value): 0.965
normalized growth (locus YOR083W, strain WHI5, stronger effect = lower value): 0.928
normalized growth (locus YOR106W, strain vam3, stronger effect = lower value): 0.917
normalized growth (locus YOR136W, strain idh2, stronger effect = lower value): 0.938
normalized growth (locus YOR144C, strain elg1, stronger effect = lower value): 0.874 (active)
normalized growth (locus YOR184W, strain ser1, stronger effect = lower value): 0.9
normalized growth (locus YOR265W, strain rbl2, stronger effect = lower value): 0.96
normalized growth (locus YOR270C, strain vph1, stronger effect = lower value): 0.731 (active)
normalized growth (locus YOR290C, strain snf2, stronger effect = lower value): 0.797 (active)
normalized growth (locus YOR316C, strain cot1, stronger effect = lower value): 0.875 (active)
normalized growth (locus YPL051W, strain arl3, stronger effect = lower value): 0.897 (active)
normalized growth (locus YPL078C, strain atp4, stronger effect = lower value): 0.905
normalized growth (locus YPL106C, strain sse1, stronger effect = lower value): 0.928
normalized growth (locus YPL240C, strain hsp82, stronger effect = lower value): 0.95
normalized growth (locus YPR119W, strain clb2, stronger effect = lower value): 0.856 (active)
normalized growth (locus YPR141C, strain kar3, stronger effect = lower value): 0.802 (active)
normalized growth (locus YPR163C, strain tif3, stronger effect = lower value): 0.906 (active)
normalized growth (locus YPR167C, strain met16, stronger effect = lower value): 0.873 (active)
normalized growth (strain wtn01, stronger effect = lower value): 0.909
